The campaign covered roughly 5,500 compounds. About 2,000 (36%) were called active. Inconclusive results (about 18%) are left out. Cut-off read from the data, not from the text of the source: active = normalized growth mostly below about 0.91 (no sharp cut-off); inconclusive = no clear call, values can overlap the other calls; inactive = mostly above about 0.92. The list shows a part of the results.
Experiment: chemical genetic growth profiling, strain panel (AID 1159580);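 note: tested at 20 µM; growth read once vehicle control cultures reached saturation at 30 °C; 1 = growth at the plate median or of vehicle wells; lower values mean less growth of the strain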
Settings: growth OD

Measured: normalized growth

CN1CCC(=C2c3ccccc3Sc3ccccc32)CC1
inactive: S. cerevisiae deletion strains, locus YJR075W, strain HOC1, stronger effect = lower value 0.935 | S. cerevisiae deletion strains, locus YKL009W, strain mrt4, stronger effect = lower value 0.982 | S. cerevisiae deletion strains, locus YKL068W, stronger effect = lower value 1 | S. cerevisiae deletion strains, locus YKL085W, strain MDH1 (second series), stronger effect = lower value 0.999 | S. cerevisiae deletion strains, locus YKL085W, strain MDH1, stronger effect = lower value 0.999 | S. cerevisiae deletion strains, locus YKL160W, strain elf1, stronger effect = lower value 1 | S. cerevisiae deletion strains, locus YKL190W, strain CNB1, stronger effect = lower value 1 | S. cerevisiae deletion strains, locus YKR001C, strain vps1, stronger effect = lower value 0.996 | S. cerevisiae deletion strains, locus YKR026C, strain gcn3, stronger effect = lower value 1.03 | S. cerevisiae deletion strains, locus YKR091W, strain srl3, stronger effect = lower value 1.03 | S. cerevisiae deletion strains, locus YLL001W, strain dnm1, stronger effect = lower value 1.03 | S. cerevisiae deletion strains, locus YLL026W, stronger effect = lower value 1.02 | S. cerevisiae deletion strains, locus YLL041C, strain sdh2, stronger effect = lower value 1.01 | S. cerevisiae deletion strains, locus YLR027C, strain aat2, stronger effect = lower value 1.02 | S. cerevisiae deletion strains, locus YLR058C, strain SHM2, stronger effect = lower value 1 | S. cerevisiae deletion strains, locus YLR102C, strain apc9, stronger effect = lower value 1.01 | S. cerevisiae deletion strains, locus YLR113W, strain HOG1, stronger effect = lower value 0.979 | S. cerevisiae deletion strains, locus YLR221C, strain rsa3, stronger effect = lower value 1 | S. cerevisiae deletion strains, locus YLR258W, strain gsy2, stronger effect = lower value 1.04 | S. cerevisiae deletion strains, locus YLR262C, strain YPT6 (second series), stronger effect = lower value 1.13 | S. cerevisiae deletion strains, locus YLR268W, strain sec22, stronger effect = lower value 1.06 | S. cerevisiae deletion strains, locus YLR320W, strain mms22, stronger effect = lower value 1.01 | S. cerevisiae deletion strains, locus YLR330W, strain CHS5, stronger effect = lower value 0.994 | S. cerevisiae deletion strains, locus YLR342W, strain FKS1 (second series), stronger effect = lower value 0.859 | S. cerevisiae deletion strains, locus YLR342W, strain FKS1, stronger effect = lower value 1.03 | S. cerevisiae deletion strains, locus YLR357W, strain rsc2, stronger effect = lower value 1.04 | S. cerevisiae deletion strains, locus YLR370C, strain arc18, stronger effect = lower value 1.02 | S. cerevisiae deletion strains, locus YLR371W, strain rom2, stronger effect = lower value 1.02 | S. cerevisiae deletion strains, locus YLR384C, strain iki3, stronger effect = lower value 1.02 | S. cerevisiae deletion strains, locus YLR418C, strain cdc73, stronger effect = lower value 0.874 | S. cerevisiae deletion strains, locus YML016C, strain PPZ1, stronger effect = lower value 0.998 | S. cerevisiae deletion strains, locus YML032C, strain rad52, stronger effect = lower value 1.01 | S. cerevisiae deletion strains, locus YML120C, strain ndi1, stronger effect = lower value 0.985 | S. cerevisiae deletion strains, locus YML124C, strain tub3, stronger effect = lower value 1.02 | S. cerevisiae deletion strains, locus YMR058W, strain fet3, stronger effect = lower value 1.01 | S. cerevisiae deletion strains, locus YMR078C, strain ctf18, stronger effect = lower value 1 | S. cerevisiae deletion strains, locus YMR125W, strain sto1, stronger effect = lower value 1.03 | S. cerevisiae deletion strains, locus YMR129W, stronger effect = lower value 1.01 | S. cerevisiae deletion strains, locus YMR205C, strain PFK2, stronger effect = lower value 1.06 | S. cerevisiae deletion strains, locus YMR223W, strain ubp8, stronger effect = lower value 0.962 | S. cerevisiae deletion strains, locus YMR231W, strain pep5, stronger effect = lower value 1.02 | S. cerevisiae deletion strains, locus YMR263W, strain SAP30, stronger effect = lower value 0.969 | S. cerevisiae deletion strains, locus YMR307W, strain GAS1, stronger effect = lower value 1.05 | S. cerevisiae deletion strains, locus YNL067W, strain RPL9B, stronger effect = lower value 0.997 | S. cerevisiae deletion strains, locus YNL071W, strain lat1, stronger effect = lower value 1.01 | S. cerevisiae deletion strains, locus YNL128W, strain TEP1, stronger effect = lower value 1.01 | S. cerevisiae deletion strains, locus YNL153C, strain GIM3, stronger effect = lower value 0.982 | S. cerevisiae deletion strains, locus YNL183C, strain NPR1, stronger effect = lower value 0.892 | S. cerevisiae deletion strains, locus YNL209W, strain ssb2, stronger effect = lower value 1 | S. cerevisiae deletion strains, locus YNL233W, strain BNI4, stronger effect = lower value 1 | S. cerevisiae deletion strains, locus YNL248C, strain rpa49, stronger effect = lower value 0.958 | S. cerevisiae deletion strains, locus YNL250W, strain rad50, stronger effect = lower value 1.01 | S. cerevisiae deletion strains, locus YNL271C, strain bni1, stronger effect = lower value 1.02 | S. cerevisiae deletion strains, locus YNL298W, strain CLA4, stronger effect = lower value 1 | S. cerevisiae deletion strains, locus YNL307C, strain MCK1, stronger effect = lower value 0.993 | S. cerevisiae deletion strains, locus YNL322C, strain KRE1 (second series), stronger effect = lower value 1.03 | S. cerevisiae deletion strains, locus YNL322C, strain KRE1, stronger effect = lower value 1.01 | S. cerevisiae deletion strains, locus YNR049C, strain mso1, stronger effect = lower value 1.02 | S. cerevisiae deletion strains, locus YNR052C, strain pop2, stronger effect = lower value 0.973 | S. cerevisiae deletion strains, locus YOL006C, strain TOP1, stronger effect = lower value 0.879 | S. cerevisiae deletion strains, locus YOL012C, strain htz1 0.875 | S. cerevisiae deletion strains, locus YOL147C, strain pex11, stronger effect = lower value 1.01 | S. cerevisiae deletion strains, locus YOR001W, strain rrp6, stronger effect = lower value 0.97 | S. cerevisiae deletion strains, locus YOR061W, strain CKA2, stronger effect = lower value 1.01 | S. cerevisiae deletion strains, locus YOR069W, strain VPS5, stronger effect = lower value 0.996 | S. cerevisiae deletion strains, locus YOR070C, strain gyp1, stronger effect = lower value 1.02 | S. cerevisiae deletion strains, locus YOR080W, strain dia2, stronger effect = lower value 1.03 | S. cerevisiae deletion strains, locus YOR083W, strain WHI5, stronger effect = lower value 0.96 | S. cerevisiae deletion strains, locus YOR106W, strain vam3, stronger effect = lower value 0.966 | S. cerevisiae deletion strains, locus YOR136W, strain idh2, stronger effect = lower value 1.04 | S. cerevisiae deletion strains, locus YOR144C, strain elg1, stronger effect = lower value 1.01 | S. cerevisiae deletion strains, locus YOR184W, strain ser1, stronger effect = lower value 1.03 | S. cerevisiae deletion strains, locus YOR231W, strain MKK1, stronger effect = lower value 0.99 | S. cerevisiae deletion strains, locus YOR265W, strain rbl2, stronger effect = lower value 1.02 | S. cerevisiae deletion strains, locus YOR270C, strain vph1, stronger effect = lower value 0.933 | S. cerevisiae deletion strains, locus YOR290C, strain snf2, stronger effect = lower value 0.973 | S. cerevisiae deletion strains, locus YOR316C, strain cot1, stronger effect = lower value 1.01 | S. cerevisiae deletion strains, locus YPL051W, strain arl3, stronger effect = lower value 0.974 | S. cerevisiae deletion strains, locus YPL055C, strain LGE1, stronger effect = lower value 0.958 | S. cerevisiae deletion strains, locus YPL078C, strain atp4, stronger effect = lower value 0.983 | S. cerevisiae deletion strains, locus YPL106C, strain sse1, stronger effect = lower value 1.09 | S. cerevisiae deletion strains, locus YPL240C, strain hsp82, stronger effect = lower value 1.02 | S. cerevisiae deletion strains, locus YPL241C, strain CIN2, stronger effect = lower value 1 | S. cerevisiae deletion strains, locus YPL256C, strain CLN2, stronger effect = lower value 0.995 | S. cerevisiae deletion strains, locus YPR119W, strain clb2, stronger effect = lower value 1.01 | S. cerevisiae deletion strains, locus YPR141C, strain kar3, stronger effect = lower value 1.01 | S. cerevisiae deletion strains, locus YPR163C, strain tif3, stronger effect = lower value 0.993 | S. cerevisiae deletion strains, locus YPR167C, strain met16, stronger effect = lower value 1.01 | S. cerevisiae deletion strains, strain wtn01, stronger effect = lower value 1.02 | S. cerevisiae strains, strain wild type, stronger effect = lower value 0.993
active: S. cerevisiae deletion strains, locus YLR039C, strain RIC1, stronger effect = lower value 1.34 [resistant] | S. cerevisiae deletion strains, locus YLR262C, strain YPT6, stronger effect = lower value 1.44 [resistant]

— PubChem BioAssay AID1159580 (chemical genetic matrix, 2015)
